ELG1 genotox = inducers of genotoxicity in HEK293T ELG1-luciferase cells; actives 1.3% (n = 330,000); HEK293T ELG1-luciferase reporter, luminescence, 16 h; AID 504466; Potency, µM (series often up to 46 µM), actives largely listed as activators; further: nearly all actives have a fitted effect of over 60% in size
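Reporter readout depends on ELG1 protein level, which increases with genetic stress. After 16 hr compound exposure at 37 °C, luciferase activity was quantified using ONE-Glo.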
NPC1 promoter act = activators of NPC1 promoter | Huh7 NPC1 promoter luciferase reporter, 24 h | Potency, µM (titrated, usually from 9.22 µM), hits mostly activators | actives 2.4% (n = 320,000) | AID 485313; further: nearly all actives have a fitted effect of over 60% in size
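Quantitative HTS used a cell-based reporter: Huh7 cells stably bearing the NPC1 promoter upstream of luciferase were treated with compounds for 24 h, and promoter activation was read as luminescence.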
Rab9 promoter act = activates the Rab9 promoter. Huh7 Rab9 promoter-luciferase reporter, luminescence, 24 h. Potency, µM (titrated, usually from 9.22 µM), usual class: activators. actives 2.8% (n = 320,000). AID 485297; further: nearly all actives have a fitted effect of over 60% in size
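Quantitative HTS format; Huh7 Rab9-luciferase reporter cells (1500/well) receive compound 2 h post-plating, incubate 24 h at 37 °C, then get luciferase reagent for 10 min before luminescence reading.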
ELG1 repair inh = blocks ELG1-dependent DNA repair in HEK293T cells; HEK293T ELG1-luciferase reporter, luminescence, 16 h; DNA damage induced by 5-fluorouridine; Potency, µM (top dose mostly 46.1 µM), usual class: inhibitors; actives 2.3% (n = 330,000); AID 504467; further: nearly all actives have a fitted effect of over 55% in size
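Overnight (16 hr) co-exposure of 2,000 cells/well to 5-fluorouridine and compound at 37 °C preceded detection. Luciferase was quantified via ONE-Glo luminescence; loss of signal denotes inhibition.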
SMN2 splice up = increases expression of the SMN2 splice variant | HEK293 SMN2-luciferase splicing reporter, luminescence, 30-36 h | actives 2.8% (n = 210,000) | Potency, µM (doses to about 46.1 µM), actives largely listed as activators | AID 1458; further: nearly all actives have a fitted effect of over 55% in size
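HEK293 cells carry an SMN2 […]–luciferase reporter in which exon 7 inclusion puts luciferase in frame. Cells were plated 10-12 h before compound addition, then incubated 30-36 h at 37C. ONE-Glo luminescence was read; sodium butyrate at 4.5 mM final served as control.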
FLuc modulator = firefly luciferase modulation, counter-screen for miR-21 project | P08659 | purified FLuc, Km substrates, luminescence inhibition | Potency, µM (highest dose often 57.5 µM), actives largely listed as inhibitors | actives 6.9% (n = 360,000); further: nearly all actives have a fitted effect of over 55% in size
Target sequence (P08659 whole entry, looked up): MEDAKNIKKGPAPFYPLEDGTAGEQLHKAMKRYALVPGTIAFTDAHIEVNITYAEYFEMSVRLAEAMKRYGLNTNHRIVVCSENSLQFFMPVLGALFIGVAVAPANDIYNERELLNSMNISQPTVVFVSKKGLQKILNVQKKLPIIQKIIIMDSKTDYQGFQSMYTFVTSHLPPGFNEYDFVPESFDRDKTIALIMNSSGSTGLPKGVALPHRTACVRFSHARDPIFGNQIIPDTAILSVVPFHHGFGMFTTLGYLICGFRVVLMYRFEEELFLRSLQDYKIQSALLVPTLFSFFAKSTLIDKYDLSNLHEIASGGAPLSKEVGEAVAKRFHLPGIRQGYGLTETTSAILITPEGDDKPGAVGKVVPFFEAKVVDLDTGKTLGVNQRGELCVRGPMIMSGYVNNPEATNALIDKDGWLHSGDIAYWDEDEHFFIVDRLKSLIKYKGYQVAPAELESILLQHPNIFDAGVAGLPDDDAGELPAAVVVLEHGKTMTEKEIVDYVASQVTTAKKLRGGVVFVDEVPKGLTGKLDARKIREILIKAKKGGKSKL
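Purified P. pyralis luciferase (10nM final) with 10uM D-luciferin and 10uM ATP (Km levels) in 50mM Tris acetate pH 7.5, 10mM Mg acetate, 0.01% Tween-20, 0.05% BSA; qHTS 6-point titration, ~60 µM downward; luminescence read.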
Large screens that a line does not name were inactive. This is a sample that favours compounds with a hit; in the whole collection about 9.3% have one here. The call rests on the fitted dose curve; in most records, active means well fitted curve in the direction sought with a large enough effect; inconclusive means small, poorly fitted or top-dose-only effect, or another doubt; inactive means no such curve, though single readings can be large; an effect the other way counts as inactive or inconclusive.

CCOc1ncccc1C(=O)OCC(=O)Nc1ccc(-c2nc3ccc(C)cc3s2)cc1	ELG1 genotox 7.31µM, NPC1 promoter act 0.447µM, Rab9 promoter act 0.355µM, ELG1 repair inh inconclusive, SMN2 splice up 1.58µM, FLuc modulator 5.36µM
COc1ccc(Nc2nc3ccccc3c(=O)s2)c(OC)c1	none
Nc1[nH]c(N=NC(=O)c2ccc(Cl)cc2)c2ccccc12	ELG1 repair inh inconclusive, SMN2 splice up inconclusive, FLuc modulator inconclusive
O=C(COC(=O)CCNS(=O)(=O)c1ccccc1F)Nc1nnc(-c2ccccc2)o1	FLuc modulator inconclusive (no result: SMN2 splice up)
COc1ccccc1NC(=O)c1ccc(-c2ccc(Br)cc2)o1	FLuc modulator 8.5µM
Fc1ccc(NC(=S)N2N=CCC2c2ccccc2)cc1 (configuration not stated)	ELG1 genotox 23.1µM, ELG1 repair inh inconclusive, FLuc modulator inconclusive
CCOc1ccc(N(CC(=O)N/N=C/c2ccccn2)S(=O)(=O)c2ccc(Cl)cc2)cc1	none (no result: SMN2 splice up)
O=C(Nc1cccc(NC(=O)c2ccc(-c3cccc(Br)c3)o2)c1)c1ccco1	ELG1 repair inh 9.2µM, FLuc modulator inconclusive
O=C(NCc1ccco1)c1noc2c1CCCC2	ELG1 repair inh inconclusive
CN(C)S(=O)(=O)c1cccc(NC(=O)c2ccc3c(c2)OCCO3)c1	NPC1 promoter act 3.16µM, Rab9 promoter act inconclusive, ELG1 repair inh inconclusive, FLuc modulator 9.53µM (no result: SMN2 splice up)
O=C(COc1cccc2ccccc12)Nc1nc2ccccc2[nH]1	FLuc modulator inconclusive
COc1ccc2nc(Nc3sc4c(c3C(N)=O)CCCC4)sc2c1	ELG1 repair inh inconclusive, FLuc modulator 10.7µM
COc1cccc(NC(=O)C2C3C=CC4(O3)C2C(=O)N(CCCN2CCCC(C)C2)C4C(=O)NC2CCCCC2C)c1 (configuration not stated)	none (no result: SMN2 splice up)
CC1CN(Cc2ccccc2)c2nc3c(c(=O)[nH]c(=O)n3C)n2C1 (configuration not stated)	none (no result: SMN2 splice up)
COc1cccc(C(=O)N/N=C/c2cn[nH]c2-c2ccc(OC)cc2OC)c1	FLuc modulator 15.1µM
CSc1ccc(C2C(C#N)=C(N)N(c3ccccc3)C3=C2C(=O)CCC3)cc1 (configuration not stated)	none
CCOC(=O)COn1c(=O)c(-c2cc3ccccc3o2)[n+]([O-])c2ccccc21	ELG1 genotox inconclusive, NPC1 promoter act inconclusive, Rab9 promoter act 2.24µM, ELG1 repair inh inconclusive, SMN2 splice up 14.1µM, FLuc modulator 2.39µM
CCOC(=O)C1CN(S(=O)(=O)c2cccs2)c2ccc(CC(=O)OC)cc2O1 (configuration not stated)	none (no result: SMN2 splice up)
O=C(CCN1C(=O)c2ccccc2S1(=O)=O)Nc1ccc2c(c1)OCCO2	FLuc modulator inconclusive
Cc1ccc2nc(-c3ccccc3)c(-c3ccccc3)nc2c1	none (no result: SMN2 splice up)
CC(=O)Nc1ccc(S(=O)(=O)N2CCN(CC(O)COc3ccc4ccccc4c3)CC2)cc1 (configuration not stated)	none (no result: SMN2 splice up)
COCCNC(=O)c1cccc(OC2CCN(Cc3cccc(SC)c3)CC2)c1	ELG1 repair inh inconclusive (no result: SMN2 splice up)
Cn1c(SCC(=O)Nc2nc(C(C)(C)C)cs2)nnc1C1CC1	ELG1 repair inh inconclusive (no result: SMN2 splice up)
COc1cc(-c2nc3ccccn3c2/N=C/c2cccc(OC)c2O)ccc1O	none
CCOc1ccc2nc(SCC(=O)N(C)C)[nH]c2c1	ELG1 genotox 16µM, NPC1 promoter act 4µM, Rab9 promoter act 3.5µM, ELG1 repair inh inconclusive, FLuc modulator 19µM
COc1ccc(CNC(=O)c2c(N)n(CCCN3CCOCC3)c3nc4ccccc4nc23)cc1	ELG1 repair inh 21µM
Cc1cccc2sc(NC(=O)C3CCCN(S(=O)(=O)c4cccc5nonc45)C3)nc12 (configuration not stated)	ELG1 repair inh inconclusive
O=C(NCCSc1ccccn1)c1ccc(Cl)cc1Cl	NPC1 promoter act 0.794µM, Rab9 promoter act 1.12µM, ELG1 repair inh inconclusive, SMN2 splice up 3.16µM, FLuc modulator inconclusive
C=CCOc1ccc(C2C(C(=O)c3ccco3)=C(O)C(=O)N2c2nnc(C)s2)cc1 (configuration not stated)	FLuc modulator inconclusive
O=C(Nc1nnc(S(=O)(=O)N2CCCCCC2)s1)c1ccccc1Cl	none (no result: SMN2 splice up)
Cc1c(C(=O)NC(C)c2ccccc2)sc2nc3n(c(=O)c12)CCCC3 (configuration not stated)	none (no result: ELG1 genotox, NPC1 promoter act, Rab9 promoter act, ELG1 repair inh, SMN2 splice up)
Cc1ccc(NC(=O)c2ccc3nsnc3c2)c(Cl)c1	ELG1 genotox inconclusive, NPC1 promoter act 0.501µM, Rab9 promoter act 0.316µM, ELG1 repair inh inconclusive, FLuc modulator 1.51µM (no result: SMN2 splice up)
Cc1cnc(NC(=O)c2ccc(-c3nc4ccccc4s3)o2)s1	ELG1 repair inh inconclusive, FLuc modulator 16.9µM
CN1c2ccccc2C(O)=C(C(=S)Nc2ccc(Cl)cc2)S1(=O)=O	FLuc modulator 19µM
Cc1ccc2nc(NC(=O)C3CCCN(S(=O)(=O)c4cccc5nonc45)C3)sc2c1 (configuration not stated)	ELG1 repair inh 7.3µM (no result: SMN2 splice up)
Cc1cc(NS(=O)(=O)c2ccc(NC(=O)c3ccc([N+](=O)[O-])s3)cc2)nc(C)n1	ELG1 repair inh inconclusive (no result: NPC1 promoter act, Rab9 promoter act, SMN2 splice up, FLuc modulator)
CN(CC(=O)Nc1ccccc1C(F)(F)F)C(=O)c1ccc(-c2ccc(Cl)cc2)o1	FLuc modulator inconclusive (no result: SMN2 splice up)
COCCNC(=O)c1cccc(Nc2nc(-c3ccccc3)c3cc(Cl)ccc3n2)c1	ELG1 repair inh 21µM
O=C1c2ccc3c4c(ccc(c24)C(=O)N1CCCCO)C(=O)N(CCCCO)C3=O	ELG1 repair inh 2.1µM
O=C(NCc1ccccc1Cl)c1cc2cccc3c2n1CCS3	none (no result: ELG1 genotox, NPC1 promoter act, Rab9 promoter act, ELG1 repair inh, SMN2 splice up)
